Most compounds without a hit are left out; they make up all but 7.9% or so of the library.
Lassa entry inh: qHTS for Inhibitors of binding or entry into cells for Lassa Virus; Lassa virus pseudotype entry inhibition, cell reporter; Potency, µM (top dose mostly 37.9 µM), without a hit: top-dose activity change, negative = inhibition, most hits filed as inhibitors; 1.2% of 300,000 active; AID 540256, 2011; calls by dose curve; tested in HEK293 cells; also: potency is read from the fitted curve at half-maximal effect; nearly all actives have a fitted effect of over 50% in size
FMDV antiviral: High Throughput Screening for Foot and Mouth Disease Virus Antivirals; FMDV antiviral cell-based qHTS; Potency, µM (series often up to 57.9 µM), for the others: top-dose activity change, negative = inhibition, usual class: inhibitors; 1.2% of 410,000 active; calls by dose curve; tested in HEK293T cells; also: read-out not given here; potency is read from the fitted curve at half-maximal effect; nearly all actives have a fitted effect of over 45% in size
HCMV inh: qHTS Assay for inhibitors of the human cytomegalovirus (HCMV) | HFF cells, HCMV-luciferase reporter, 72 h; active compounds read low | AID 1259415, 2018 | activity change, negative = inhibition, % at 57.5 µM | 4.5% of 410,000 active; in the data active = activity change below about -60%; inconclusive = no clear call, values can overlap the other calls; inactive = above about -39%
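After 16 h attachment at 37C, HFF cells received test compound and HCMV-luciferase (1 PFU/cell); reporter luminescence read 72 h later, data normalized against buffer-only and known inhibitor Salinomycin.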
Marburg entry inh: qHTS for inhibitors of binding or entry into cells for Marburg Virus. 1.8% of 300,000 active. Potency, µM (series often up to 37.8 µM), for inactives: top-dose activity change, negative = inhibition, usual class: inhibitors. Marburg virus pseudotyped entry inhibition, cell reporter. AID 540276, 2011; calls by dose curve; tested in HEK293 cells; also: potency is read from the fitted curve at half-maximal effect
HCV inhibitor: qHTS Assay for Inhibitors of Hepatitis C Virus (HCV) | Huh7.5.1 HCVcc-Cre infection, luciferase reporter, 44 h | Potency, µM (titrated, usually from 41.8 µM), for inactives: at the highest dose activity change, negative = inhibition, hits mostly inhibitors | 3.4% of 340,000 active | AID 651820, 2012; active = well fitted inhibition curve with a large enough effect; inconclusive = small, poorly fitted or top-dose-only effect, or another doubt; inactive = no such curve, though single readings can be large or run the other way; also: potency is read from the fitted curve at half-maximal effect
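1,000 cells/well; 4 h culture; + compound; + HCVcc-Cre (~0.5 moi); 44 h; luciferase substrate, RT 15 min; read 15 sec.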
* hit, by the source's call; ? = inconclusive; · = not tested or not shown; [ ] = remark or other dose. % is scaled to controls: 0 for no effect and ±100 for the full control effect.

SMILES	Lassa entry inh	FMDV antiviral	HCMV inh	Marburg entry inh	HCV inhibitor
CCOC(=O)c1cc2c(=O)n3ccccc3nc2n(Cc2ccco2)c1=NC(=O)c1ccc(C(C)(C)C)cc1	28.6%[46.1 µM]	?	-2.4	29.1%[46.1 µM]	·
O=C(CNC(=O)c1ccco1)N=Nc1c(O)n(CCc2ccccc2)c2ccccc12	·	-23.6%	-84.0*	·	?
CC(C)c1ccc2[nH]c(O)c(N=NC(=O)c3cccc(S(=O)(=O)N4CCCCC4)c3)c2c1	?	?	-23.9	10µM*	11.2µM*
Cc1nc(-c2c(C(F)(F)F)noc2-c2ccc(O)cc2O)cs1	2.0%	?	-90.1*	-0.3%	?
COc1ccc(CN(C)C(=O)/C=C/[C@H]2O[C@@H](n3cnc4c(N)ncnc43)[C@H](O)[C@@H]2O)cc1OC	·	-18.3%	44.2	·	·
Cc1cccc(CN2CCC(C(=O)Nc3cccc(-c4cccc(F)c4)c3)CC2)n1	·	-25.6%	-33.5	·	7.94µM*
COc1cccc(NC(=O)COC(=O)c2ccccc2C(=O)N2CCN(c3ccccc3)CC2)c1	?	17.8µM*	?	?	?
COc1ccc(CNC(=O)C2CCN(C(=O)c3ccc(-c4ccccc4)cc3)CC2)cc1	2.51µM*	?	53.3	?	0.1%
CCN(Cc1ccncc1)C(=S)Nc1ccc(Cl)cc1	4.7%[46.1 µM]	1.9%	-28.5	6.3%[46.1 µM]	-20.9%
Cc1ccc(NC(=O)CSc2ncnc3ccccc23)cc1S(=O)(=O)N1CCOCC1	?	?	5.6	?	?
CCN(CC)c1ccc(/C=N/Nc2nc3ccccc3[nH]2)c(O)c1	6.31µM*	-26.0%	-98.2*	3.98µM*	5.62µM*
Cc1ccccc1N/C(SCc1ccc(Cl)cc1)=C(/C#N)C(=O)NCc1ccco1	?	-20.6%	-0.1	?	-26.4%
CC(NC(=O)CN1CCOCC1)c1ccccc1 (stereo unspecified)	·	0.8%	25.4	·	0.4%
Cc1ccc(-c2csc3nc(-c4ccncc4)[nH]c(=O)c23)cc1	·	-26.3%	20.2	·	5.62µM*
Cc1ccc(C)c(CN2C(=O)CSc3ccc(C(=O)NCCc4ccc(Cl)cc4)cc32)c1	-1.7%[46.1 µM]	-9.6%	14.7	14.5%[46.1 µM]	·
CC1Sc2n(c3ccccc3[n+]2C)N=C1c1ccccc1 (stereo unspecified)	?	?	-96.6*	?	-17.4%
O=C1c2ccccc2C(=O)C1c1ccnc2ccccc12	?	-55.4%	-17.1	7.3µM*	-9.3%
N#Cc1ccc(OCC(=O)Nc2cc(S(=O)(=O)N3CCOCC3)ccc2N2CCCC2)cc1	·	-3.1%	0.0	·	0.3%
COc1ccc(N2CC(C(=O)NC3CCSC3=O)CC2=O)cc1 (stereo unspecified)	4.9%[46.1 µM]	12.4%	39.0	-9.3%[46.1 µM]	19.0%
Cc1ccccc1CSCC(=O)Nc1ccccc1F	-15.1%[46.1 µM]	30.9%	72.3	?	-5.9%
CCOC(=O)C1CCCN(C(=O)c2nn(-c3ccc(OC)cc3)c(=O)c3c2c2ccccc2n3C)C1 (stereo unspecified)	-0.6%[46.1 µM]	-15.5%	4.5	1.8%[46.1 µM]	·
CCOC(=O)c1c(C)[nH]c(C)c1S(=O)(=O)N(C)CC(=O)N1CCN(c2cccc(C)c2C)CC1	5.2%[46.1 µM]	-10.0%	-8.6	·	·
Cc1nc(NCc2ccccn2)c2c3c(sc2n1)CCCC3	-0.8%[46.1 µM]	?	-17.4	?	22.4µM*
CCOC(=O)N(CC)c1ccc(C(O)(C(=O)OCC)C(F)(F)F)cc1 (stereo unspecified)	10µM*	-29.1%	77.2	-6.8%	-5.1%
CCOc1cc(NC(=S)NCC2CCCO2)c(OCC)cc1NC(=O)c1cccc(C)c1 (stereo unspecified)	?	3.16µM*	-29.8	1.64µM*	?
SMILES	Lassa entry inh	FMDV antiviral	HCMV inh	Marburg entry inh	HCV inhibitor
CCOC(=O)[C@]12Cc3c(cc(OC)c(OC)c3OC)[C@H]1N(C)C(=O)c1cc(OC)ccc12	·	10µM*	-100.9*	·	·
COc1cc(/C=N/NC(=S)NC2CC3C=CC2C3)cc(OC)c1OC (stereo unspecified)	?	?	-61.0*	?	?
Cc1ccc(C(=O)N2CCN(C/C=C/c3ccccc3)CC2)cc1S(=O)(=O)N1CCOCC1	·	?	0.0	·	-21.6%
Cc1ccc(N(CC(=O)NC(C)C)C(=O)CCC(=O)Nc2ccccn2)c(C)c1	·	1.2%	12.6	·	·
CC[C@@]1(O)C(=O)OCc2c1cc1n(c2=O)Cc2cc3ccccc3nc2-1	?	-3.0%	·	0.0251µM*	·
ON=C1c2ccccc2-c2ccc(O)cc21	23.0%[46.1 µM]	37.6%	-29.8	0.0%	?
Cc1ccc(-c2nc3n(n2)Cc2ccccc2-3)cc1	?	-83.7%	92.0	?	2.3%
CCOc1ccc2nc(N(CCN(C)C)C(=O)c3cc4ccccc4cc3OC)sc2c1	·	-29.0%	·	·	-27.6%
CN(c1ccccc1)S(=O)(=O)c1cccc(NC(=O)c2cccc(C#N)c2)c1	·	25.1µM*	0.0	·	10µM*
CSCc1nc2sc(C(=O)Nc3nc(C)cs3)c(C)c2c(=O)[nH]1	27.4%[46.1 µM]	41.0%	43.9	?	11.2µM*
CN(N=O)c1ccc(O)c(O)c1	?	·	·	17.7µM*	·
Cc1ccc(N2CC(NC(=O)c3cccs3)CC2=O)cc1 (stereo unspecified)	7.9%[46.1 µM]	-12.7%	-21.8	·	·
CCOc1cc(C(=S)N2CCOCC2)ccc1OC(=O)c1cccc(C)c1	·	?	57.8	·	11.2µM*
O=C(NCc1ccc(CNC(=O)c2ccco2)cc1)c1ccco1	·	-8.8%	-9.4	·	10.0%
CC(C)NC(=O)COC(=O)c1ccccc1CSC1=NCCS1	5.6%	-23.4%	72.5	-20.9%[46.1 µM]	-23.8%
COc1ccc(/C=N/NC(=O)c2ccc(OC)c(OC)c2)cc1COc1c(F)c(F)c(F)c(F)c1F	1.1%[46.1 µM]	-4.8%	-5.2	0.6%[46.1 µM]	3.55µM*
Oc1cccc(/C=N/NC(=S)Nc2cccnc2)c1O	20.6µM*	58.8%	91.0	?	?
CCCn1c(=O)c(C(=O)NCc2ccc(OC)c(OC)c2)c(O)c2ccccc21	11.8%	?	58.0	-20.8%	14.1µM*
Cc1ccc2c(c1)c(C)c(C)n2CC(O)Cn1nc(C)cc1C (stereo unspecified)	-0.1%	5.0%	-20.8	-5.0%	-16.6%
C[C@H]1[C@@H]2O[C@H]2CCO[C@H]1c1cccc(Br)c1	·	·	·	-16.0%[14.2 µM]	·
COc1cc(NS(=O)(=O)c2ccc(-c3cc(C)no3)cc2)cc(OC)c1	-16.8%[46.1 µM]	-5.0%	-84.7*	·	·
CC(C)C[C@H](NC(=O)c1nc[nH]c1C(=O)N1CCNCC1)C(=O)OC(C)(C)C	·	-7.9%	-19.2	·	12.0%
CC(C)NC(=O)c1cc(C2CCCCN2C(=O)c2ccc(C(C)C)cc2)on1 (stereo unspecified)	·	6.1%	5.3	·	·
Oc1cccc(Nc2nc(NCC3CCCO3)c3ccccc3n2)c1 (stereo unspecified)	-24.2%	0.0%	·	?	?
COc1ccc(Cl)cc1NC(=O)Cn1cc2c(n1)CCC(C)C2 (stereo unspecified)	0.8%[46.1 µM]	-11.8%	-15.2	4.0%[46.1 µM]	·
COC(=O)c1ccc(OCC(O)CN2C(=O)c3ccccc3S2(=O)=O)cc1 (stereo unspecified)	?	-6.0%	-13.2	22.8%[46.1 µM]	5.01µM*

Compound activity: PubChem, National Center for Advancing Translational Sciences (NCATS)
